Results filed as inconclusive are left out. Activity calls are given as the source filed them. Calls follow the shape of the dose curve; as a rule, active = well fitted cell-killing curve with a large enough effect; inconclusive = small, poorly fitted or top-dose-only effect, or effect the other way; inactive = no such curve, though single readings can be large or run the other way.
Assay: qHTS of pediatric cancer cell lines to identify multiple opportunities for drug repurposing: Confirmatory screen for RD cells (AID 1347124);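 also: cells exposed to compound for 48 h before viability readout; nearly all actives have a fitted effect of over 65% in size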
Conditions: RD rhabdomyosarcoma cell viability; series mostly up to 45.9 µM
Procedure, shortened: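 Cells (500-1,000/well) rested 5 h, then received compounds for 48 h; metabolically active cells were measured by CellTiter-Glo luminescence. Final concentrations spanned up to 46 µM (MIPE, 11-point) or 0.59 nM-46 µM (NPC, 8-point) in primary screens, 11-point in follow-ups.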
Potency is read from the fitted curve at half-maximal effect.

Structure (SMILES)	Potency
C=CC(=O)Nc1ccc2ncnc(Nc3ccc(OCc4cccc(F)c4)c(Cl)c3)c2c1	1.47 µM (active)
CC(=O)N1CCN(c2ccc(OCc3nn(C)c(C)c3-c3cccc4c(CCCOc5cccc6ccccc56)c(C(=O)O)n(Cc5cccnc5)c34)cc2)CC1	inactive
Cc1cnc(Nc2ccc(N3CCN(C)CC3)cc2)nc1Nc1cccc(S(=O)(=O)NC(C)(C)C)c1	7.37 µM (active)
CNC(=O)c1ccc(Nc2cc(Nc3ccccc3S(=O)(=O)C(C)C)c3cc[nH]c3n2)nc1	9.27 µM (active)
CCOc1cc2ncc(C#N)c(Nc3ccc(OCc4ccccn4)c(Cl)c3)c2cc1NC(=O)C=CCN(C)C	2.33 µM (active)
C=C1C(=CC=C2CCC[C@]3(C)[C@@H]([C@H](C)CCCC(C)(C)O)CC[C@@H]23)C[C@@H](O)C[C@@H]1O	inactive
O=C(NCc1ccccc1)[C@H](Cc1ccccc1)NC(=O)[C@@H]1O[C@@H]1C(=O)NCCc1ccc(O)cc1	inactive
CC(=O)SCC(Cc1ccccc1)C(=O)NCC(=O)OCc1ccccc1 (configuration not stated)	inactive
COc1ccc2c(c1OC)C(=O)OC2[C@H]1c2c(cc3c(c2OC)OCO3)CCN1C (some centres not stated)	inactive
COc1cc(C[C@@H](CO)[C@H](CO)Cc2ccc(O)c(OC)c2)ccc1O	16.5 µM (active)
C#CCC(Cc1cnc2nc(N)nc(N)c2n1)c1ccc(C(=O)N[C@@H](CCC(=O)O)C(=O)O)cc1 (some centres not stated)	0.233 µM (active)
COc1cccc2c1C(=O)c1c(O)c3c(c(O)c1C2=O)C[C@@](O)(C(=O)CO)C[C@@H]3O[C@H]1C[C@H](N)[C@@H](O)[C@H](C)O1	3.29 µM (active)
